In PubChem BioAssay AID1159580 (chemical genetic matrix, 2015):
Out of some 5,500 compounds screened, about 2,000 (36%) were called active. Another 18% or so got no clear call; they are omitted. No stated cut-off is given here; in the data, active means normalized growth mostly below about 0.91 (no sharp cut-off); inconclusive means no clear call, values can overlap the other calls; inactive means mostly above about 0.92. The list shows a part of the results.

Experiment: chemical genetic growth profiling, strain panel (AID 1159580);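 further: tested at 20 µM; growth read once vehicle control cultures reached saturation at 30 °C; 1 = growth at the plate median or of vehicle wells; lower values mean less growth of the strain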
Details: growth OD

Measured: normalized growth

C=C1[C@H]2CC[C@@]3(C)[C@H](c4ccoc4)OC(=O)C[C@]13O[C@H]1C[C@H](O)C(C)(C)[C@H](CC(=O)OC)[C@]12C
inactive: S. cerevisiae deletion strains, locus YJR066W, strain TOR1, active compounds read low 0.936 | S. cerevisiae deletion strains, locus YJR075W, strain HOC1, active compounds read low 0.994 | S. cerevisiae deletion strains, locus YKL009W, strain mrt4, active compounds read low 0.997 | S. cerevisiae deletion strains, locus YKL068W, active compounds read low 1.02 | S. cerevisiae deletion strains, locus YKL085W, strain MDH1 (second series), active compounds read low 1 | S. cerevisiae deletion strains, locus YKL085W, strain MDH1, active compounds read low 1 | S. cerevisiae deletion strains, locus YKL160W, strain elf1, active compounds read low 0.998 | S. cerevisiae deletion strains, locus YKR001C, strain vps1, active compounds read low 1.01 | S. cerevisiae deletion strains, locus YKR026C, strain gcn3, active compounds read low 1.02 | S. cerevisiae deletion strains, locus YKR091W, strain srl3, active compounds read low 1.02 | S. cerevisiae deletion strains, locus YLL001W, strain dnm1, active compounds read low 1.01 | S. cerevisiae deletion strains, locus YLL026W, active compounds read low 1.01 | S. cerevisiae deletion strains, locus YLL041C, strain sdh2, active compounds read low 1.01 | S. cerevisiae deletion strains, locus YLR027C, strain aat2, active compounds read low 1.01 | S. cerevisiae deletion strains, locus YLR039C, strain RIC1, active compounds read low 0.969 | S. cerevisiae deletion strains, locus YLR058C, strain SHM2, active compounds read low 1.01 | S. cerevisiae deletion strains, locus YLR102C, strain apc9, active compounds read low 1.01 | S. cerevisiae deletion strains, locus YLR113W, strain HOG1, active compounds read low 1.04 | S. cerevisiae deletion strains, locus YLR221C, strain rsa3, active compounds read low 1.03 | S. cerevisiae deletion strains, locus YLR258W, strain gsy2, active compounds read low 1 | S. cerevisiae deletion strains, locus YLR262C, strain YPT6 (second series), active compounds read low 0.994 | S. cerevisiae deletion strains, locus YLR262C, strain YPT6, active compounds read low 0.938 | S. cerevisiae deletion strains, locus YLR268W, strain sec22, active compounds read low 1.01 | S. cerevisiae deletion strains, locus YLR320W, strain mms22, active compounds read low 1.03 | S. cerevisiae deletion strains, locus YLR342W, strain FKS1, active compounds read low 1.02 | S. cerevisiae deletion strains, locus YLR357W, strain rsc2, active compounds read low 1.03 | S. cerevisiae deletion strains, locus YLR370C, strain arc18, active compounds read low 1 | S. cerevisiae deletion strains, locus YLR371W, strain rom2, active compounds read low 1.02 | S. cerevisiae deletion strains, locus YLR384C, strain iki3, active compounds read low 1.01 | S. cerevisiae deletion strains, locus YLR418C, strain cdc73, active compounds read low 0.997 | S. cerevisiae deletion strains, locus YML016C, strain PPZ1, active compounds read low 1 | S. cerevisiae deletion strains, locus YML032C, strain rad52, active compounds read low 1.01 | S. cerevisiae deletion strains, locus YML120C, strain ndi1, active compounds read low 0.998 | S. cerevisiae deletion strains, locus YML124C, strain tub3, active compounds read low 1.02 | S. cerevisiae deletion strains, locus YMR058W, strain fet3, active compounds read low 1.05 | S. cerevisiae deletion strains, locus YMR078C, strain ctf18, active compounds read low 1.02 | S. cerevisiae deletion strains, locus YMR125W, strain sto1, active compounds read low 1 | S. cerevisiae deletion strains, locus YMR129W, active compounds read low 1.01 | S. cerevisiae deletion strains, locus YMR205C, strain PFK2, active compounds read low 1.01 | S. cerevisiae deletion strains, locus YMR223W, strain ubp8, active compounds read low 1.01 | S. cerevisiae deletion strains, locus YMR231W, strain pep5, active compounds read low 1.01 | S. cerevisiae deletion strains, locus YMR263W, strain SAP30, active compounds read low 1.01 | S. cerevisiae deletion strains, locus YMR307W, strain GAS1, active compounds read low 1.03 | S. cerevisiae deletion strains, locus YNL067W, strain RPL9B, active compounds read low 1 | S. cerevisiae deletion strains, locus YNL071W, strain lat1, active compounds read low 1.01 | S. cerevisiae deletion strains, locus YNL153C, strain GIM3, active compounds read low 1.01 | S. cerevisiae deletion strains, locus YNL183C, strain NPR1, active compounds read low 0.943 | S. cerevisiae deletion strains, locus YNL209W, strain ssb2, active compounds read low 1.04 | S. cerevisiae deletion strains, locus YNL233W, strain BNI4, active compounds read low 0.988 | S. cerevisiae deletion strains, locus YNL248C, strain rpa49, active compounds read low 1.05 | S. cerevisiae deletion strains, locus YNL250W, strain rad50, active compounds read low 1.01 | S. cerevisiae deletion strains, locus YNL271C, strain bni1, active compounds read low 0.995 | S. cerevisiae deletion strains, locus YNL298W, strain CLA4, active compounds read low 1.02 | S. cerevisiae deletion strains, locus YNL307C, strain MCK1, active compounds read low 1.02 | S. cerevisiae deletion strains, locus YNL322C, strain KRE1 (second series), active compounds read low 1.02 | S. cerevisiae deletion strains, locus YNL322C, strain KRE1, active compounds read low 1 | S. cerevisiae deletion strains, locus YNR049C, strain mso1, active compounds read low 1.02 | S. cerevisiae deletion strains, locus YNR052C, strain pop2, active compounds read low 1.02 | S. cerevisiae deletion strains, locus YOL006C, strain TOP1, active compounds read low 1 | S. cerevisiae deletion strains, locus YOL012C, strain htz1 0.768 | S. cerevisiae deletion strains, locus YOL147C, strain pex11, active compounds read low 1.02 | S. cerevisiae deletion strains, locus YOR001W, strain rrp6, active compounds read low 1.03 | S. cerevisiae deletion strains, locus YOR061W, strain CKA2, active compounds read low 1 | S. cerevisiae deletion strains, locus YOR069W, strain VPS5, active compounds read low 1 | S. cerevisiae deletion strains, locus YOR070C, strain gyp1, active compounds read low 1.03 | S. cerevisiae deletion strains, locus YOR080W, strain dia2, active compounds read low 1.02 | S. cerevisiae deletion strains, locus YOR083W, strain WHI5, active compounds read low 0.999 | S. cerevisiae deletion strains, locus YOR106W, strain vam3, active compounds read low 0.998 | S. cerevisiae deletion strains, locus YOR136W, strain idh2, active compounds read low 1.02 | S. cerevisiae deletion strains, locus YOR144C, strain elg1, active compounds read low 1.02 | S. cerevisiae deletion strains, locus YOR184W, strain ser1, active compounds read low 1.02 | S. cerevisiae deletion strains, locus YOR231W, strain MKK1, active compounds read low 0.985 | S. cerevisiae deletion strains, locus YOR265W, strain rbl2, active compounds read low 1 | S. cerevisiae deletion strains, locus YOR270C, strain vph1, active compounds read low 1.01 | S. cerevisiae deletion strains, locus YOR290C, strain snf2, active compounds read low 0.974 | S. cerevisiae deletion strains, locus YOR316C, strain cot1, active compounds read low 1.02 | S. cerevisiae deletion strains, locus YPL051W, strain arl3, active compounds read low 1.02 | S. cerevisiae deletion strains, locus YPL078C, strain atp4, active compounds read low 0.985 | S. cerevisiae deletion strains, locus YPL106C, strain sse1, active compounds read low 1 | S. cerevisiae deletion strains, locus YPL240C, strain hsp82, active compounds read low 1.01 | S. cerevisiae deletion strains, locus YPL256C, strain CLN2, active compounds read low 0.981 | S. cerevisiae deletion strains, locus YPR119W, strain clb2, active compounds read low 1.01 | S. cerevisiae deletion strains, locus YPR141C, strain kar3, active compounds read low 1.02 | S. cerevisiae deletion strains, locus YPR163C, strain tif3, active compounds read low 1.01 | S. cerevisiae deletion strains, locus YPR167C, strain met16, active compounds read low 1.02 | S. cerevisiae deletion strains, strain wtn01, active compounds read low 1.01 | S. cerevisiae strains, strain wild type, active compounds read low 1.01
